Data published in the supplement of paper PMC10849652.
Of roughly 8,800 targets only a part is listed; those with a hit were picked by preference. About 0.5% of all pairs of compound and target were hits. Values without a mark were called inactive.

Key:
Assay in all cases: log2 fold change, soluble protein after heating vs DMSO (PISA); higher = thermal stabilisation; K562 lysate, 10 uM; active = over 0.2 and 3.5 SD of the protein, either way, in both replicates (recomputed)
[1] = compound: CN1CC[C@H](c2c(O)cc(O)c3c(=O)cc(-c4ccccc4Cl)oc23)[C@H](O)C1 [alvocidib]
Method in brief: (§1)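 Following dounce homogenisation of K562 pellets in PBS pH 7.4 with 1 mM MgCl2, crude extract at 1 mg/mL protein was incubated for 30 min with 10 μM compound. Aliquots were then heated for 3 min over 48°C-58°C and pooled, NP-40 was added to 0.5% at 4°C, and soluble protein was recovered as the supernatant at 21,000xg for 90 min. Channel-sum-equalised TMTpro 16plex LC-MS/MS quantified this protein. Each value, from duplicates, is a log-two fold change in thermal stability relative to solvent controls.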

[2] = compound: CN1CCc2c(c3ccccc3n2Cc2ccc(C(=O)NO)cc2)C1 [Tubastatin A]
Method in brief: as §1

[3] = compound: CNC(=O)C1=CC=CC=C1NC2=NC(=NC=C2Cl)NC3=C(C=C(C=C3)N4CCOCC4)OC
Method in brief: as §1

[4] = compound: CNC(=O)c1ccc(Nc2ncc(C(F)(F)F)c(NCc3nccnc3N(C)S(C)(=O)=O)n2)cc1 [defactinib]
Method in brief: as §1

[5] = compound: CNc1nc(-c2ccc3c(N)n[nH]c3c2)cc(N2C[C@@H](C(=O)NC3CCCCC3)CC[C@H]2C)n1
Method in brief: as §1

[6] = compound: COC(=O)N[C@@H](C)CNc1nccc(-c2cn(C(C)C)nc2-c2cc(Cl)cc(NS(C)(=O)=O)c2F)n1 [encorafenib]
Method in brief: as §1

[7] = compound: COC(=O)[C@H](CCSC)NC(=O)C1=C(C=C(C=C1)NC[C@H](CS)N)C2=CC=CC=C2
Method in brief: as §1

[8] = compound: COc1cc2nc(-c3cc(F)ccc3O)nc(N[C@@H]3CNC[C@H]3C(C)(C)O)c2cc1OC
Method in brief: as §1

[9] = compound: CS(=O)(=O)CCNCc1ccc(-c2ccc3ncnc(Nc4ccc(OCc5cccc(F)c5)c(Cl)c4)c3c2)o1 [lapatinib]
Method in brief: as §1

[10] = compound: CS(=O)(=O)N1CCN(Cc2cc3nc(-c4cccc5[nH]ncc45)nc(N4CCOCC4)c3s2)CC1 [pictilisib]
Method in brief: as §1

[11] = compound: C[C@H](C1=CC=C(C=C1)C(=O)NC2=C3C=CNC3=NC=C2)N
Method in brief: as §1

[12] = compound: C[C@H](Nc1ncnc2nc[nH]c12)c1cc2cccc(Cl)c2c(=O)n1-c1ccccc1 [duvelisib]
Method in brief: as §1

[13] = compound: Cc1cc(Nc2cc(CN3CCOCC3)c3nc(C)c(Cc4ccc(Cl)cc4F)n3n2)n[nH]1 [gandotinib]
Method in brief: as §1

[14] = compound: Cc1cc(Nc2cc(N3CCN(C)CC3)nc(Sc3ccc(NC(=O)C4CC4)cc3)n2)n[nH]1 [tozasertib]
Method in brief: as §1

[15] = compound: Cc1ccc(NC(=O)c2ccc(CN3CC[C@H](N(C)C)C3)c(C(F)(F)F)c2)cc1Nc1nccc(-c2cncnc2)n1 [bafetinib]
Method in brief: as §1

[16] = compound: Cc1cccc(CC(=O)N2CCc3c2ccc(-c2cn(C)c4ncnc(N)c24)c3F)n1
Method in brief: as §1

[17] = compound: COc1cc(Nc2ncc3c(n2)-c2ccc(Cl)cc2C(c2c(F)cccc2OC)=NC3)ccc1C(=O)O [alisertib]
Method in brief: as §1

[18] = compound: COc1cc2ncnc(Nc3ccc(F)c(Cl)c3)c2cc1OCCCN1CCOCC1 [gefitinib]
Method in brief: as §1

[19] = compound: C[C@@H](Oc1cc(-c2cnn(C3CCNCC3)c2)cnc1N)c1c(Cl)ccc(F)c1Cl [crizotinib]
Method in brief: as §1

[20] = compound: Cc1ccc(-n2nc(C(C)(C)C)cc2NC(=O)Nc2ccc(OCCN3CCOCC3)c3ccccc23)cc1 [doramapimod]
Method in brief: as §1

Sequence of UniProt Q6P4F2 (Q6P4F2 whole entry, looked up): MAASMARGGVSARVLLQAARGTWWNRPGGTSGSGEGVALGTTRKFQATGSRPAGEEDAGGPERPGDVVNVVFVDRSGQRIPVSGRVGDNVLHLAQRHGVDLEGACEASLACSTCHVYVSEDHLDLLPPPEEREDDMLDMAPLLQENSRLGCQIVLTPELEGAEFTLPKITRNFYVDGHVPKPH
Sequence of UniProt P26378 (P26378 whole entry, looked up): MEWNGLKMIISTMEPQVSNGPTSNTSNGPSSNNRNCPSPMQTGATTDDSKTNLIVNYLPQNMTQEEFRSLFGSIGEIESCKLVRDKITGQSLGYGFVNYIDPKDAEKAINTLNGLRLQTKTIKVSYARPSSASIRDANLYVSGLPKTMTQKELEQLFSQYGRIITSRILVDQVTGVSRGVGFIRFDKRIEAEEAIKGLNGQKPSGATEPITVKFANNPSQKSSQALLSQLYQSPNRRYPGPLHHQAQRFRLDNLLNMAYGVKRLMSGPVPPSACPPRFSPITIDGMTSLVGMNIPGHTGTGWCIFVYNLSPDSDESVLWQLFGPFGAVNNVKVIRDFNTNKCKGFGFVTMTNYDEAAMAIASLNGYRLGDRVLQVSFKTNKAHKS
Sequence of UniProt Q8N5C7 (Q8N5C7 whole entry, looked up): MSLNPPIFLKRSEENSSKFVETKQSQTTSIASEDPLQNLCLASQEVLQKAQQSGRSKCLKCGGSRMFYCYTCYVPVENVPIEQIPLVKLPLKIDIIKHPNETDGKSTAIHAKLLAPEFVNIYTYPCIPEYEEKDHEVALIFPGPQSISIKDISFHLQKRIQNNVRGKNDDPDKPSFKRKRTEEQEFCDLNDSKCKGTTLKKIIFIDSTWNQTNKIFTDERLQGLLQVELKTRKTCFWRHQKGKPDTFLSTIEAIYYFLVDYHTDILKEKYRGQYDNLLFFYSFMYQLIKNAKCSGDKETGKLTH
Sequence of UniProt P48507 (P48507 whole entry, looked up): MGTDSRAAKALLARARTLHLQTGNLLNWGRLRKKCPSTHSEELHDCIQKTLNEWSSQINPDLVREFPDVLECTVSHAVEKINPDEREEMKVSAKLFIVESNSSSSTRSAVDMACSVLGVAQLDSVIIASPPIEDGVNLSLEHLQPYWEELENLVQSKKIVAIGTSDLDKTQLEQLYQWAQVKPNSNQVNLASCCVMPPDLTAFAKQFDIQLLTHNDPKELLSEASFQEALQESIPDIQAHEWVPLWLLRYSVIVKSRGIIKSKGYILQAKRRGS
Sequence of UniProt Q96A65 (Q96A65 whole entry, looked up): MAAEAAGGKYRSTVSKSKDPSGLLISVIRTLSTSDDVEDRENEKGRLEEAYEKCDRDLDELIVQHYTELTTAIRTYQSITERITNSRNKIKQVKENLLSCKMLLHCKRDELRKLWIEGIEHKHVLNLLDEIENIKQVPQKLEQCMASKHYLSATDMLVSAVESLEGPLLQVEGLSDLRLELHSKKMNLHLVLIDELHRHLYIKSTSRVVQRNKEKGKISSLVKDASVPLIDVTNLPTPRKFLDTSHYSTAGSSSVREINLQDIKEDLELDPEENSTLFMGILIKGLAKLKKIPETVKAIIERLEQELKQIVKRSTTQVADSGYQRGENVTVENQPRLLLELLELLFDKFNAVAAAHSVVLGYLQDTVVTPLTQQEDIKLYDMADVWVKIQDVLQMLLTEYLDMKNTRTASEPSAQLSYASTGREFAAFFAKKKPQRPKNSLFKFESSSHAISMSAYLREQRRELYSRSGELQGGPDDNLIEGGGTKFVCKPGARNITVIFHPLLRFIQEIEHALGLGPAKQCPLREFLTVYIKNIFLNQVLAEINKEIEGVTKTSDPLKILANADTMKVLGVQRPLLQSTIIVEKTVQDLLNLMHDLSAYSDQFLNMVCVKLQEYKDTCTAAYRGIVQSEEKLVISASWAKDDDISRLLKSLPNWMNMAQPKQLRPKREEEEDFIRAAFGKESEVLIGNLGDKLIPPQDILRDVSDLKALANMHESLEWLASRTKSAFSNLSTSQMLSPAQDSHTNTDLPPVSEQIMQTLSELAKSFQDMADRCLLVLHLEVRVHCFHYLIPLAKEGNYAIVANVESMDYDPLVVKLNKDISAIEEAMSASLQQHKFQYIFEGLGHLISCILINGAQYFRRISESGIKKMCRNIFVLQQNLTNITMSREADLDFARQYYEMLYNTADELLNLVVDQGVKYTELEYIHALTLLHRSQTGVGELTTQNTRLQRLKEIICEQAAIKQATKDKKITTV
Sequence of UniProt Q9NPA0 (Q9NPA0 whole entry, looked up): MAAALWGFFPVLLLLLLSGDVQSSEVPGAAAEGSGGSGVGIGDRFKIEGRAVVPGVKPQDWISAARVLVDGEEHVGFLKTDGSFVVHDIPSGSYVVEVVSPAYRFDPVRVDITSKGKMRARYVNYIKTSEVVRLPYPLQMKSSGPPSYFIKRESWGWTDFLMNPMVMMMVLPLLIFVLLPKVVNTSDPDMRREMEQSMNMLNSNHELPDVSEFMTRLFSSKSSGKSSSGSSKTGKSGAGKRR
Sequence of UniProt Q14153 (Q14153 whole entry, looked up): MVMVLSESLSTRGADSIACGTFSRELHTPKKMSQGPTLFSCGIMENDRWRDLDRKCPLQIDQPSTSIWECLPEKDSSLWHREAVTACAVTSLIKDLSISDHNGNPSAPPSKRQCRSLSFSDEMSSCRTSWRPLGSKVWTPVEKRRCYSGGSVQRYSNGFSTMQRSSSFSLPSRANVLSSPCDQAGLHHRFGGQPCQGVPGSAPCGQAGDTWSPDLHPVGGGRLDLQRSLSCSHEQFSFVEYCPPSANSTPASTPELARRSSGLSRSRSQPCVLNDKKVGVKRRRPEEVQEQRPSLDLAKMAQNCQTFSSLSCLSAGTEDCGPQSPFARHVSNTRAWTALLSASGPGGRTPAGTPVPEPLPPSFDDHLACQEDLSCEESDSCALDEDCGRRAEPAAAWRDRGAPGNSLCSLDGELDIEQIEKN
Sequence of UniProt Q06547 (Q06547 whole entry, looked up): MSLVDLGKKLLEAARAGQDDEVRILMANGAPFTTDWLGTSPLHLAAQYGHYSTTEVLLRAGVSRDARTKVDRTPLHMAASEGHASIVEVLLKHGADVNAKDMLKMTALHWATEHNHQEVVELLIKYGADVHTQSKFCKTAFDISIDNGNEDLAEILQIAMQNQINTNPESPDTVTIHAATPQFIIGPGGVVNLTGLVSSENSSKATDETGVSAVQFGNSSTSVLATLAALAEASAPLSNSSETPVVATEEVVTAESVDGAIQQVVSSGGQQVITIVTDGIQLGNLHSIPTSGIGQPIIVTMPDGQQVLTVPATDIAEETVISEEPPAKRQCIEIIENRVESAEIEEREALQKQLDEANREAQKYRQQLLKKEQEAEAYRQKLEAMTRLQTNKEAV
Sequence of UniProt P57678 (P57678 whole entry, looked up): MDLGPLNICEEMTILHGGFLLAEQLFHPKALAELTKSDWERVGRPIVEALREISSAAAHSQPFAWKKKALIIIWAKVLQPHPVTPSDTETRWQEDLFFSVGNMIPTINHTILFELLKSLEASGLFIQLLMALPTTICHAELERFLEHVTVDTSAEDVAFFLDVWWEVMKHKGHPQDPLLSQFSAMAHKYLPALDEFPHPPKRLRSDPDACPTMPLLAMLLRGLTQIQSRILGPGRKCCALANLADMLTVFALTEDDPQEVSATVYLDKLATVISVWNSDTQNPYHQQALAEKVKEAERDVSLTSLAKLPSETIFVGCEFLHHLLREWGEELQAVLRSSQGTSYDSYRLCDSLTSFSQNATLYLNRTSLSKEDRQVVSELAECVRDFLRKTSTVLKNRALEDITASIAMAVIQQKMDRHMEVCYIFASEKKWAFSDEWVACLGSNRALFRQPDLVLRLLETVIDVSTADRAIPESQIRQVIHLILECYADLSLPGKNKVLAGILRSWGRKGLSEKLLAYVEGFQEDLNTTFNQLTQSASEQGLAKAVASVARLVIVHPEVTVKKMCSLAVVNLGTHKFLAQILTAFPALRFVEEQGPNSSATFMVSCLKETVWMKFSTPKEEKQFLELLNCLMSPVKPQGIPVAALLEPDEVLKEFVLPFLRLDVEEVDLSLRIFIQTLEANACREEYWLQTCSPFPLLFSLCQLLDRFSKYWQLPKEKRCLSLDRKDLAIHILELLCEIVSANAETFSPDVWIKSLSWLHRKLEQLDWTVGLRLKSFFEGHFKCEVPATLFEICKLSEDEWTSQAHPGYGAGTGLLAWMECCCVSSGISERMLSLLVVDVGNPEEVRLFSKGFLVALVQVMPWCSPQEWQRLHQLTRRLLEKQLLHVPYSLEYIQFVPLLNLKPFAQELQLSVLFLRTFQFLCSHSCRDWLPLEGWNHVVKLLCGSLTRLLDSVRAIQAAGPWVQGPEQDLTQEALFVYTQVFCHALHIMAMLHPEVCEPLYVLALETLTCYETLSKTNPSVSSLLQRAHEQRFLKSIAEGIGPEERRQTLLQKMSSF
Sequence of UniProt Q8N6R0 (Q8N6R0 whole entry, looked up): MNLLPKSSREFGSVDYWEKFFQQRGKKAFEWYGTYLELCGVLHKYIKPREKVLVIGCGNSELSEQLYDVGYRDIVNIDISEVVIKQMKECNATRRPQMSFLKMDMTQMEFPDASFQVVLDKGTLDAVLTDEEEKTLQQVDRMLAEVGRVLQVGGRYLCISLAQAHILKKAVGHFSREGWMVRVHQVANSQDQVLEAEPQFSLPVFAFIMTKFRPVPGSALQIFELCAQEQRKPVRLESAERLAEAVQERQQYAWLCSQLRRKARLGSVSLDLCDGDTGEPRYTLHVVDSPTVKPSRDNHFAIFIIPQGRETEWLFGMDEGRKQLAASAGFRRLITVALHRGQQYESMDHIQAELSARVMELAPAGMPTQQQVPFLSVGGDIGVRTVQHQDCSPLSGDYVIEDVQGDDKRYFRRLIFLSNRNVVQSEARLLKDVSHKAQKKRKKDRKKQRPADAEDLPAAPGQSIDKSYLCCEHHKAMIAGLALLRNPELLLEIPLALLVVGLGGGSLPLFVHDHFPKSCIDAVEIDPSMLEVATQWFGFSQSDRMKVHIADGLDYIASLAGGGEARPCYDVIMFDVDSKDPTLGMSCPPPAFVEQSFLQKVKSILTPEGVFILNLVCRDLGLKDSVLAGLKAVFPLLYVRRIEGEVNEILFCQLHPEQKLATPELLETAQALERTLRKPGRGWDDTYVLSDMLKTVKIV

Row | Target | log2 fold change [1] | log2 fold change [2] | log2 fold change [3] | log2 fold change [4] | log2 fold change [5] | log2 fold change [6] | log2 fold change [7] | log2 fold change [8] | log2 fold change [9] | log2 fold change [10] | log2 fold change [11] | log2 fold change [12] | log2 fold change [13] | log2 fold change [14] | log2 fold change [15] | log2 fold change [16] | log2 fold change [17] | log2 fold change [18] | log2 fold change [19] | log2 fold change [20]
1 | FLT4 (UniProt P35916) | -0.086 | -0.001 | -0.428 (active) | 0.004 | -0.081 | -0.129 | 0.053 | 0.031 | -0.007 | 0.057 | -0.173 | 0.026 | 0.019 | -0.056 | -0.035 | -0.041 | – | – | – | –
2 | DTWD1 (UniProt Q8N5C7) | 0.041 | -0.028 | 0.011 | -0.032 | 0.01 | -0.044 | -0.046 | 0.005 | -0.049 | -0.049 | 0.015 | 0.06 | -0.07 | -0.075 | 0.002 | 0.092 | 0 | -0.006 | 0 | 0.035
3 | FAM53B (UniProt Q14153) | -0.125 | 0.473 (active) | 0.098 | 0.025 | -0.064 | 0.019 | -0.1 | – | – | 0.02 | -0.032 | 0.079 | 0.037 | 0.024 | -0.023 | 0.083 | -0.04 | -0.075 | -0.03 | 0.169
4 | GCLM (UniProt P48507) | 0.028 | -0.049 | 0.003 | 0.003 | -0.038 | -0.003 | -0.004 | 0.002 | -0.006 | -0.013 | -0.009 | 0.016 | -0.004 | -0.017 | 0.003 | -0.03 | 0.05 | -0.023 | 0.018 | 0.001
5 | ELAVL4 (UniProt P26378) | 0.019 | -0.125 | 0.036 | -0.007 | -0.003 | 0.003 | 0.211 | -0.031 | -0.017 | – | -0.064 | 0.03 | -0.034 | 0.05 | – | -0.061 | 0.136 | 0.056 | -0.065 | 0.035
6 | ENO2 (UniProt P09104) | -0.279 (active) | 0.024 | -0.018 | -0.007 | 0.073 | 0.032 | 0.086 | -0.014 | 0.01 | 0.012 | -0.358 (active) | 0.04 | 0.214 | -0.111 | -0.014 | 0.264 (active) | -0.025 | -0.021 | -0.009 | -0.012
7 | GEMIN4 (UniProt P57678) | 0.017 | -0.196 | 0.078 | -0.014 | -0.072 | 0.022 | 0.013 | -0.005 | -0.031 | -0.012 | -0.013 | 0.004 | -0.188 | -0.009 | -0.038 | 0.039 | -0.006 | 0.016 | -0.065 | 0.032
8 | FAM83A (UniProt Q86UY5) | -0.095 | -0.039 | 0.061 | -0.055 | 0.015 | 0.02 | 0.07 | -0.013 | 0.012 | 0.021 | -0.142 | -0.047 | 0.155 | -0.013 | -0.053 | 0.056 | 0.02 | 0.017 | 0.086 | 0.195
9 | EXOC4 (UniProt Q96A65) | 0.03 | -0.073 | -0.053 | 0.039 | -0.084 | 0.022 | 0.078 | 0.008 | -0.038 | 0.018 | 0.011 | 0.024 | -0.165 | -0.028 | -0.056 | 0.015 | 0.009 | -0.035 | -0.044 | -0.023
10 | EMC7 (UniProt Q9NPA0) | -0.146 | 0.039 | -0.037 | 0.02 | -0.008 | 0.026 | -0.058 | 0.017 | -0.03 | 0.024 | -0.353 (active) | -0.041 | 0.077 | 0.02 | -0.031 | 0.174 | 0.001 | -0.043 | 0.012 | 0.011
11 | ELAVL1 isoform 2 (UniProt Q15717) | 0.013 | -0.187 | 0.05 | -0.005 | -0.011 | 0.018 | 0.166 | -0.002 | 0.031 | -0.002 | 0.055 | 0.001 | -0.067 | -0.047 | -0.004 | -0.026 | 0.019 | 0.048 | -0.037 | 0.007
12 | FDX2 (UniProt Q6P4F2) | -0.016 | 0.093 | -0.001 | -0.017 | -0.478 | -0.33 | -0.313 | -0.021 | 0.047 | -0.169 | -0.142 | 0.188 | 0.014 | -0.15 | 0 | 0.112 | 0.07 | -0.041 | 0.057 | 0.014
13 | FBXO38 (UniProt Q6PIJ6) | -0.008 | -0.043 | -0.616 (active) | 0.019 | 0.01 | -0.004 | -0.038 | -0.062 | 0.039 | -0.052 | 0.018 | 0.01 | -0.037 | 0.119 | -0.316 | -0.016 | -0.015 | 0.056 | 0.038 | 0.05
14 | EEF1AKNMT (UniProt Q8N6R0) | 0.009 | -0.102 | 0.051 | -0.012 | -0.015 | 0.005 | 0.076 | 0.027 | -0.006 | -0.046 | 0.017 | 0.03 | -0.133 | -0.029 | -0.014 | -0.024 | -0.02 | -0.031 | -0.123 | 0.074
15 | GABPB1 isoform 3 (UniProt Q06547) | -0.013 | -0.299 (active) | -0.055 | -0.025 | -0.039 | -0.006 | 0.099 | 0.016 | -0.057 | -0.086 | -0.007 | 0.068 | 0 | -0.001 | -0.149 | 0.043 | – | – | 0.001 | -0.029
16 | FYN (UniProt P06241) | -0.078 | 0.03 | -0.009 | 0.038 | -0.069 | 0.092 | -0.121 | 0.005 | 0.007 | -0.201 | -0.092 | -0.019 | 0.422 (active) | 0.054 | 0.198 | -0.057 | – | – | 0.12 | -0.04
